A selection: hits, their analogues and other compounds. The true share with any hit is near 2.3%.
SENP6 block = SENP6 protease inhibitors, primary screen, biochemical, luminescence, uHTS. Recombinant SENP6 catalytic domain, aminoluciferin luminescence. inhibition, % at 10 µM. hit rate 1.8% among 330,000. Sentrin-specific protease 6 (Homo sapiens), Q9GZR1. AID 2599, 2010;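 active = inhibition above about 50% at the single tested dose, limit read from the data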
Target sequence (Q9GZR1 628-1112 limits assumed): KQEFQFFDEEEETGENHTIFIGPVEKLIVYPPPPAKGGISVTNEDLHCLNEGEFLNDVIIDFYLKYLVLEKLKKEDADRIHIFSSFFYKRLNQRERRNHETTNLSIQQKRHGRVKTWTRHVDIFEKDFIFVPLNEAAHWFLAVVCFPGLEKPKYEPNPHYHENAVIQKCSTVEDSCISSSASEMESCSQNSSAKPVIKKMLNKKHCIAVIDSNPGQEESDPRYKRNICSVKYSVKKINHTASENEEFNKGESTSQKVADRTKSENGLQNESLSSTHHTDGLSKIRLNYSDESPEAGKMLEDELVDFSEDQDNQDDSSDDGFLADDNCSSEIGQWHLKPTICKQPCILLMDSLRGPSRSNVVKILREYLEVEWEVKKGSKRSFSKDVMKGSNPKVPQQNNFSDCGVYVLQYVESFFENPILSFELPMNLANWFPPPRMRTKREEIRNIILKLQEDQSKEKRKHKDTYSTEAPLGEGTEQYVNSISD
HSP90 inh = HSP90 inhibitors, primary screen, cell lysate, luminescence; Rabbit reticulocyte lysate, luciferase refolding luminescence, 3 h; inhibition, % at 5.6 µM; hit rate 0.91% among 290,000; AID 1789, 2009;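 active = inhibition above the screen-wide mean plus 3 SD, computed separately per campaign, cut at about 16% in these data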;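 note: inhibitors lower the luminescence because luciferase stays unfolded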
SENP8 block-1 = human SENP8 protease inhibitors, primary screen, biochemical, fluorescence, Nedd8 protein substrate, uHTS. Sentrin-specific protease 8 (Homo sapiens), Q96LD8. recombinant SENP8. inhibition, % at 20 µM. hit rate 0.64% among 360,000. AID 602440, 2012; in the data active = inhibition mostly above about 40%, no sharp cut-off; inactive = mostly below about 27%
Target sequence (Q96LD8 whole entry, looked up): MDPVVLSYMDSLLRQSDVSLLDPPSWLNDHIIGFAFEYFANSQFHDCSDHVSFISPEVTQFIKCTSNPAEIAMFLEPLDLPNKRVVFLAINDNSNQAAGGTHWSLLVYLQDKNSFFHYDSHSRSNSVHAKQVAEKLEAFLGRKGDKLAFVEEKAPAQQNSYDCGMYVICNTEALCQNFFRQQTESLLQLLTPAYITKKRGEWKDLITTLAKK
SENP8 block-2 = SENP8 protease inhibitors, primary screen, biochemical, luminescence; Sentrin-specific protease 8 (Homo sapiens), Q96LD8; purified SENP8, Z-RLRGG-aminoluciferin cleavage; inhibition, % at 10 µM; hit rate 1.2% among 330,000; in the data active = inhibition above about 50%
LGR2 antag = inhibitors of bursicon-induced LGR2 CRE-luciferase signal, primary screen, cell-based, HEK293, CRE-luciferase reporter, bursicon stimulation; bursicon-stimulated, 4 h; inhibition, % at 9.99 µM; hit rate 0.35% among 380,000; AID 720647, 2013;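 active = drop in luminescence signal, shown as inhibition above about 50% in the replicate tests, limit read from the data, passing the limit was not always enough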;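 note: agonist challenge used bursicon conditioned medium at about half maximal strength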
SENP7 block = SENP7 protease inhibitors, primary screen, biochemical, luminescence, uHTS; Sentrin-specific protease 7 (Homo sapiens), Q9BQF6; inhibition, % at 5 µM; hit rate 1.5% among 330,000; recombinant SENP7, Z-RLRGG-aminoluciferin luminescence, 40 min; AID 434973, 2010;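 active = inhibition above about 50% at the single test dose, limit read from the data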
HSP90 inh confirm = HSP90 inhibitors, confirmation, cell lysate, luminescence; inhibition, % at 5.9 µM; shares compounds with HSP90 inh; hit rate 64% among 2,300; rabbit reticulocyte lysate, luciferase refolding luminescence, 3 h; in the data active = inhibition above about 18%
FLuc counter = firefly luciferase inhibitors, HSP90 counter-screen, confirmation, artefact control for HSP90 inhibitor project, biochemical, luminescence, triplicate; shares compounds with HSP90 inh; purified native firefly luciferase; inhibition, % at 5.9 µM; hit rate 48% among 2,300;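 active = inhibition above the mean inhibition of all tested sample wells plus 3 SD, cut at about 10% in these data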
Large screens that a line does not name were inactive (follow-up assays come after a bar, where shown); ! = not confirmed by another sample.

CCOc1ccc(Oc2nc(N(CC)CC)nc(N3CCOCC3)n2)nn1	HSP90 inh 17 | HSP90 inh confirm inactive | FLuc counter inactive
CCNS(=O)(=O)c1ccc2nc(NC(=O)c3cccnc3)sc2c1	HSP90 inh 29 (no result: LGR2 antag) | HSP90 inh confirm inactive | FLuc counter inactive
COCCNC(=O)C[C@H]1CC[C@H](NC(=O)NC2CCCCC2)[C@@H](CO)O1	none (no result: SENP6 block, HSP90 inh, SENP8 block-1, SENP8 block-2, SENP7 block)
Cc1ccc(NC(=O)c2noc3c2CCC3)cc1C	none (no result: SENP6 block, SENP8 block-2, SENP7 block)
COc1ccc(C(=O)c2coc3ccc(O)c(CN(C)C)c23)cc1	HSP90 inh 35 | HSP90 inh confirm inactive | FLuc counter inactive
C=C(C)CNC(=S)Nc1cccc2cnccc12	none
COc1ccccc1C=NN=C(N)C(N)=NN=Cc1ccccc1OC	none (no result: SENP6 block, HSP90 inh, SENP8 block-2, SENP7 block)
COc1ccc(CN2C(=O)c3ccccc3C2=O)cc1	none
CC(C)(C)c1ccc(OCc2ccc(C(=O)Nc3cccnc3)o2)cc1	HSP90 inh 26.2 | HSP90 inh confirm 22.6 | FLuc counter inactive
C[C@@H]1CN([C@H](C)CO)C(=O)c2cccc(NC(=O)c3cnccn3)c2O[C@H]1CN(C)C	none (no result: SENP6 block, HSP90 inh, SENP8 block-1, SENP8 block-2, SENP7 block)
Cc1ccc(S(=O)(=O)NCc2ccncc2)cc1C	HSP90 inh 30 | HSP90 inh confirm inactive | FLuc counter inactive
COc1ccc(OCc2cccc(C(=O)Nc3cc(C)on3)c2)cc1	HSP90 inh 40 (no result: LGR2 antag) | HSP90 inh confirm 65 | FLuc counter 58
COc1ccc2c3c([nH]c2c1)[C@H](CO)N(Cc1cc(F)ccc1F)CC31CCN(C(C)=O)CC1	none (no result: SENP6 block, HSP90 inh, SENP8 block-1, SENP8 block-2, SENP7 block)
CCn1nnc2cc(C(=O)NCCc3ccccc3F)ccc21	HSP90 inh 43, LGR2 antag 54 | HSP90 inh confirm 59 | FLuc counter 39
CC(C#Cc1ccc2c(c1)COc1c3ccccc3nn1-2)OC(C)(C)C (stereo not drawn)	none (no result: HSP90 inh)
Cc1nnc(N/N=C/c2ccc(-c3ccccc3F)o2)n1N	HSP90 inh 65 | HSP90 inh confirm 18 | FLuc counter inactive
CC(C)C(=O)Nc1cccc(NC(=S)NC(=O)c2ccc([N+](=O)[O-])cc2)c1	none (no result: LGR2 antag)
C[n+]1nc(Nc2ccccc2)sc1-c1ccc(O)cc1	HSP90 inh 17 | HSP90 inh confirm inactive | FLuc counter inactive
CCc1nnc(N/N=C/c2ccc(-c3ccc([N+](=O)[O-])cc3)o2)n1N	HSP90 inh 36 | HSP90 inh confirm inactive | FLuc counter inactive
Cc1csc(NC(=O)c2ccc(C)o2)n1	none
CNC[C@H]1OCCCC[C@H](C)Oc2ccc(NS(=O)(=O)c3c(C)noc3C)cc2C(=O)N([C@H](C)CO)C[C@@H]1C	none (no result: SENP6 block, HSP90 inh, SENP8 block-1, SENP8 block-2, SENP7 block)
O=C(Oc1ccc(-c2ccccc2)cc1)c1ccco1	none (no result: SENP6 block, HSP90 inh, SENP8 block-2, SENP7 block)
Cc1cc(-c2csc(NC(=O)c3ccc(S(=O)(=O)N(C)C)cc3)n2)c(C)n1-c1ccccc1	HSP90 inh 22 | HSP90 inh confirm 41 | FLuc counter inactive
COc1ccc(OCc2cccc(C(=O)NN)c2)cc1	HSP90 inh 44 | HSP90 inh confirm 54 | FLuc counter 30
CCOc1ccc(Nc2ncnc3c2cnn3Cc2ccccc2)cc1	HSP90 inh 23 | HSP90 inh confirm inactive | FLuc counter inactive
Cc1ccsc1C(=O)Nc1nc2ccccc2[nH]1	SENP6 block 99, HSP90 inh 22, SENP8 block-2 95, SENP7 block 98 | HSP90 inh confirm 38 | FLuc counter 29
NNC(=S)NC1CC2CC1C1C=CCC21 (stereo not drawn)	HSP90 inh 25 | HSP90 inh confirm inactive | FLuc counter inactive
NNC(=O)c1cccc(COc2ccc(Br)cc2)c1	HSP90 inh 60 | HSP90 inh confirm 49 | FLuc counter 17
O=C(CSc1nnc(-c2ccccc2)o1)N1CCCCC1	HSP90 inh 21 | HSP90 inh confirm inactive | FLuc counter inactive
CCOc1ccc(CCNC(=O)C2CCN(c3nn4c(=O)cc(C)nc4s3)CC2)cc1	HSP90 inh 17.6 (no result: LGR2 antag) | HSP90 inh confirm inactive | FLuc counter inactive
Cc1ccc(NC(=S)/C(=C(\[O-])c2ccc(C)c([N+](=O)[O-])c2)[n+]2ccccc2)cc1C	HSP90 inh 31 (no result: SENP8 block-1, LGR2 antag) | HSP90 inh confirm 17 | FLuc counter inactive
O=C(C[C@H]1C=C[C@H](NC(=O)Nc2cccc(F)c2)[C@H](CO)O1)NCC1CC1	none (no result: SENP6 block, HSP90 inh, SENP8 block-1, SENP8 block-2, SENP7 block)
COc1ccccc1C#Cc1cnc2c(c1)C(=O)N([C@H](C)CO)C[C@H](C)[C@H](CN(C)C)O2	none (no result: SENP6 block, HSP90 inh, SENP8 block-1, SENP8 block-2, SENP7 block)
COc1cc(/C=N/Nc2ccc(Cl)c(C(=O)O)c2)ccc1OC(=O)c1ccccc1F	HSP90 inh 54 | HSP90 inh confirm 80 | FLuc counter inactive
COc1cc(OC)c(C(=O)Oc2ccc3c(c2)OCO3)cc1OC	none
C[C@@H]1CCCCO[C@@H](CN(C)C(=O)C2CCCCC2)[C@@H](C)CN([C@@H](C)CO)C(=O)c2cc(NC(=O)CCCN(C)C)ccc2O1	none (no result: SENP6 block, HSP90 inh, SENP8 block-1, SENP8 block-2, SENP7 block)
COc1ccc(-n2nc3ccc(N)cc3n2)cc1	none (no result: SENP6 block, HSP90 inh, SENP8 block-2, SENP7 block)
CCOC(=O)c1ccc(-c2c(-c3ccc4c(c3)OCO4)noc2C)cc1F	HSP90 inh 17 | HSP90 inh confirm inactive | FLuc counter inactive
Cc1ccc(Cl)cc1Nc1nc(-c2sc(NC(=O)c3ccccc3)nc2C)cs1	SENP6 block 51, HSP90 inh 57 (no result: SENP8 block-1, LGR2 antag) | HSP90 inh confirm 46 | FLuc counter inactive
COCC(=O)N1[C@H](CO)[C@H](c2ccccc2)C12CN(C(=O)c1cccnc1)C2	none (no result: SENP6 block, HSP90 inh, SENP8 block-1, SENP8 block-2, SENP7 block)
CC(=O)N(C)c1ccc(NC(=S)Nc2ccccc2)cc1	none
COCCNC(=O)C[C@H]1C[C@@H]2c3cc(NC(=O)C4CCC4)ccc3O[C@@H]2[C@@H](CO)O1	none (no result: SENP6 block, HSP90 inh, SENP8 block-1, SENP8 block-2, SENP7 block)
CCCCN(C)C(=O)c1cc2cc3cc(OC)ccc3nc2o1	none
COCCn1c(C)cc(C(=O)COC(=O)c2ccc(NC(=O)CC#N)cc2)c1C	HSP90 inh 19 (no result: LGR2 antag) | HSP90 inh confirm inactive | FLuc counter 14
COc1ccc(Nc2ncnc3c2cnn3Cc2ccccc2)cc1	none (no result: LGR2 antag)

High-throughput results as filed in PubChem.
